Experimental data published in the supplement of paper PMC6555819.

How the values were obtained:
Assay in all cases: PBM binding z-score (relative to random genomic background probes); higher = stronger binding; sequences stand for … in GC…GCGATTGACAGCGTAGAATGAAGG
[1] = test system: PPARg:RXRa DBDmut IVT, anti-RXR (DBD mutation: RXRa K156A/R161A, NR concentration 270 nM, RXRa partner concentration 90 nM)
Method in brief: (§1)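 Probes were double-stranded and carried 34-nt variable regions with direct-repeat seeds, single-nucleotide variants, half-site ablations and random human genomic background sequences, printed on custom Agilent 4×180K protein-binding microarrays. Arrays were incubated 1 h with ligand-free nuclear receptor dimers in PBS pH 7.4, 2% milk, 0.02% Triton X-100, 1 mM DTT, 0.2 mg/mL BSA and 0.4 mg/ml salmon testes DNA. Antibodies against each partner (one per run) detected binding, and scanned fluorescence was regression-normalized. Binding z-scores use the random background probes as reference.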

[2] = test system: PPARg:RXRa IVT, anti-PPARg (NR concentration 270 nM, RXRa partner concentration 90 nM)
Method in brief: as §1

[3] = test system: PPARg DBDmut:RXRa IVT, anti-PPARg (DBD mutation: PPARg1 K132A/R137A, NR concentration 270 nM, RXRa partner concentration 90 nM)
Method in brief: as §1

[4] = test system: PPARg DBDmut IVT, anti-PPARg (DBD mutation: PPARg1 K132A/R137A, NR concentration 270 nM)
Method in brief: as §1

[5] = test system: PPARg homodimer (NR concentration 180 nM)
Method in brief: as §1

[6] = test system: PXR:RXRa (NR concentration 270 nM, RXRa partner concentration 90 nM)
Method in brief: as §1

[7] = test system: PXR homodimer (NR concentration 270 nM)
Method in brief: as §1

[8] = test system: RARa:RXR (NR concentration 270 nM, RXRa partner concentration 90 nM)
Method in brief: as §1

[9] = test system: RARa homodimer (NR concentration 270 nM)
Method in brief: as §1

[10] = test system: RARb:RXRa (NR concentration 270 nM, RXRa partner concentration 90 nM)
Method in brief: as §1

[11] = test system: RARb homodimer (NR concentration 270 nM)
Method in brief: as §1

[12] = test system: RARg:RXRa (NR concentration 270 nM, RXRa partner concentration 90 nM)
Method in brief: as §1

[13] = test system: RARg homodimer (NR concentration 270 nM)
Method in brief: as §1

[14] = test system: RXRa DBDmut IVT, anti-RXR (DBD mutation: RXRa K156A/R161A, NR concentration 90 nM)
Method in brief: as §1

[15] = test system: RXRa homodimer (NR concentration 180 nM)
Method in brief: as §1

[16] = test system: THRa:RXRa (NR concentration 90 nM, RXRa partner concentration 90 nM)
Method in brief: as §1

[17] = test system: THRa homodimer (NR concentration 90 nM)
Method in brief: as §1

[18] = test system: VDR homodimer (NR concentration 270 nM)
Method in brief: as §1

Row | Sequence | PBM binding z-score [1] | PBM binding z-score [2] | PBM binding z-score [3] | PBM binding z-score [4] | PBM binding z-score [5] | PBM binding z-score [6] | PBM binding z-score [7] | PBM binding z-score [8] | PBM binding z-score [9] | PBM binding z-score [10] | PBM binding z-score [11] | PBM binding z-score [12] | PBM binding z-score [13] | PBM binding z-score [14] | PBM binding z-score [15] | PBM binding z-score [16] | PBM binding z-score [17] | PBM binding z-score [18]
1 | ATCGAAAGGTTGTGAGGTGAGTATACAGAAAGGC | -0.125 | 0.638 | 0.845 | 0.495 | 0.431 | 0.336 | 0.498 | 1.15 | 0.35 | 1.45 | 1.22 | 1.14 | 1.19 | -0.0955 | 1.24 | 2.23 | 1.49 | 0.162
2 | CGTCCACGGTCAGCAGGTCAGTGAAAGCGACGTG | 0.719 | 0.748 | -0.923 | -1.32 | 0.382 | 0.0662 | -0.459 | 0.943 | -0.66 | 3.25 | 3.48 | 2.99 | 3.3 | 0.0347 | 0.719 | 1.22 | -0.0318 | -0.234
3 | CCTACTTGGCCACGAAAGGTCATTGATTCAGTGA | 1.97 | 2.14 | 0.246 | 0.627 | 3.9 | 5.3 | 1.97 | 5.51 | 2.48 | 4.09 | 4.61 | 4.77 | 4.41 | 1.36 | 5.16 | 3.44 | 1.3 | 2.78
4 | TCTAGTTGGTCAGAGGTCACACACTCGAAATGCG | 2.47 | 4.96 | 1.28 | 0.861 | 4.45 | 5.4 | 1.74 | 5.99 | 1.84 | 4.49 | 4.5 | 6.07 | 5.24 | 1.92 | 6.47 | 3.99 | 2.52 | 3.35
5 | TCTTTTAGTTGATTAGGGCAACCGAAACAGCGGA | 2.25 | 2.54 | 2.77 | 2.73 | 1.2 | 0.77 | 0.929 | 0.951 | 1.25 | 1.79 | 1.02 | 1.27 | 1.12 | 1.2 | 0.836 | 1.07 | 0.745 | 0.435
6 | AATACAGGGTCACTAGGCCAGGGTAGGTACGAAT | 3.28 | 6 | 2.53 | 1.9 | 2.35 | 3.05 | 0.325 | 3.76 | 1.02 | 4.23 | 3.44 | 4.88 | 4.64 | 2.33 | 5.25 | 3.41 | 1.34 | 2.71
7 | AGAACGAGTGCACGCTGAGTTGATAGCAGAGTAG | -0.434 | 0.0753 | 0.194 | -0.145 | -0.176 | 0.739 | 0.603 | -0.0592 | -0.662 | 0.298 | -0.576 | 0.354 | 0.356 | 3.07 | 0.384 | -0.0909 | -0.746 | 2.64
8 | CCTACTGGGCCAAAAAGCTCATTGATGCCGATAA | 3.38 | 2.11 | -0.849 | -0.936 | -0.703 | -0.847 | -0.417 | -1.01 | -0.487 | -0.356 | -0.842 | -0.596 | -0.419 | -0.369 | -0.638 | -0.815 | -0.619 | -0.487
9 | ACTCGGAGGAGAAAGGTCAGAGCTACGCCAGTGA | 0.262 | 1.73 | -0.454 | -0.291 | 2.29 | 3.09 | 0.0761 | 3.7 | 1.26 | 3.93 | 4.21 | 4.22 | 4.04 | 0.158 | 4 | 2.36 | -0.0607 | 0.437
10 | CCAGTCAGGTGAAAGGTAACTCAGTCTGGTACGC | 3.47 | 3.78 | -0.52 | -0.877 | 1.17 | 0.577 | -0.2 | 1.58 | 0.202 | 1.55 | 0.929 | 1.2 | 0.727 | 0.124 | 1.42 | 1.95 | 1.04 | -0.00335
11 | CGTCCAAGGTAAGCAGGTCAGTGAAAGCGACGTG | 1.7 | 1.91 | -0.624 | -0.894 | 0.421 | 0.192 | -0.446 | 0.529 | -0.36 | 1.89 | 2.25 | 1.08 | 1.44 | -0.436 | 0.485 | 1.7 | 0.269 | -0.407
12 | ATCTCTAGATAACCAAGTTCAGTGAATGCCGAAC | -0.316 | 0.0781 | 0.627 | 0.782 | 0.44 | 1.1 | 1.09 | 0.424 | 0.885 | 0.556 | 1.07 | 0.446 | 0.535 | 0.852 | 0.659 | 0.42 | 0.172 | 2.11
13 | TCGAGTAGGTTAGGGGTATTCAGAATGGCGTCGA | 2.5 | 2.26 | 0.429 | 0.6 | 0.948 | 0.383 | 0.362 | 0.00419 | 0.176 | 0.589 | 0.614 | 0.141 | -0.12 | 0.297 | 0.649 | 0.317 | 0.194 | 0.305
14 | CCTAGTTGGTCAATGTCACACACGCTATAGGTAC | 1.5 | 1.6 | 1.25 | 1.28 | 1.57 | 0.71 | 0.574 | 0.851 | 1.91 | 1.4 | 1.52 | 1.07 | 1.59 | 1.04 | 0.701 | 0.639 | 0.635 | 0.802
15 | GCGGCTGGGGCATCAGCAGGTTACCATAACTTAA | -0.444 | 0.118 | -1.33 | -0.84 | 0.149 | 0.178 | -0.595 | 0.635 | -0.988 | 0.966 | 1.16 | 0.705 | 0.632 | -0.632 | 0.166 | 1.01 | -0.483 | -0.207
16 | AGCATGAGGTTACCAAAGATCAGGGAAACGCTTG | 0.803 | 0.996 | 0.0724 | -0.827 | 0.663 | 1.38 | 0.241 | 2.44 | -0.672 | 2.07 | 1.04 | 2.27 | 1.81 | 1.12 | 2.78 | 2.96 | 0.893 | 0.309
17 | CCGAGTGGGGCAAAGGTTACCATACTCAGTACGA | 4.47 | 6.13 | 0.0641 | -0.366 | 3 | 2.82 | 0.105 | 4.13 | 0.606 | 2.44 | 2.45 | 3.55 | 1.75 | 0.25 | 3.67 | 1.86 | -0.359 | 0.16
18 | CGAACGAGGGCAAGAGTTGATAGCAAATGCCGAT | 3.38 | 2.22 | 0.196 | -0.307 | 0.163 | 0.404 | -0.197 | 0.316 | -0.216 | 2.38 | 1.44 | 1.67 | 1.85 | 1.89 | 1.1 | 0.79 | -0.443 | 1.07
19 | CGTCCAAGGTCAGAGAGGACAGTGAATGCCGAGT | 2.32 | 2.3 | -0.223 | -1.03 | 2.09 | 3.22 | 4.69 | 2.69 | 0.425 | 4.64 | 4.12 | 4.57 | 5.67 | 2.6 | 3.68 | 3.67 | 2.08 | 2.85
20 | CAAACAAGGTCAAGGTCAAAGTCGGTTTGTGCCA | 5.99 | 6.6 | 3.37 | 1.15 | 4.82 | – | 3 | 6.86 | 2.95 | – | 5.74 | – | 7.76 | 4.13 | – | 4.6 | 4.5 | 5.71
21 | GATACAGGGTCAAGGCAAGAGTACGCGTATTGAT | 2.89 | 4.14 | 1.59 | 0.74 | 2.69 | 3.78 | 0.428 | 4.61 | 1.12 | 4.62 | 3.45 | 5.5 | 5.14 | 2.63 | 6.28 | 3.72 | 1.16 | 2.31
22 | CAGCCTAGGTCAGGGCCCGTATAGGAGGAACGTT | 1.27 | 1.55 | -1.13 | -1.09 | 0.811 | -0.134 | -0.829 | 0.752 | -0.25 | 3.23 | 2.26 | 2.9 | 3.84 | -0.894 | 1.46 | 1.73 | 0.213 | -0.478
23 | CCTAGAAGGCCAGGGTCACTCAAGCATTTCGCTT | 0.376 | 0.709 | -1.14 | -1.39 | 1.89 | 2.81 | 0.284 | 3.21 | 1.23 | 3.06 | 3.02 | 3.47 | 3.15 | 0.637 | 3.9 | 2.96 | 1.16 | 2.13
